# Activity calls are given as the source filed them. The calls were made as follows: active = hit-call score of the fitted dose curve at least 0.9, where 1 is the maximum; inactive = score below 0.9.
# Tests used:
# [1] = ATG_PXRE_CIS: Attagene CIS-FACTORIAL HepG2 Assay for human Pregnane X Receptor Element (PXRE) (AID 2282957); settings: HepG2 Attagene CIS-FACTORIAL PXRE reporter, mRNA; actives raise or lower the signal
# Method in brief: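 Bidirectional activity, baselined to DMSO, derived from reporter mRNA fluorescence (RT-PCR plus capillary electrophoresis) in HepG2 cells bearing cis-promoter reporter units, 24 h exposure.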
# [2] = ATG_PPRE_CIS: Attagene CIS-FACTORIAL HepG2 Assay for human Peroxisome Proliferator-activated Response Element (PPRE) (AID 2282958); settings: HepG2 PPRE cis-element reporter, Attagene transcription factor profiling; actives raise or lower the signal
# Method in brief: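 In this cell-based multiplex, a PPRE cis element drives a reporter sequence in transiently transfected HepG2 cells. Following 24 h treatment, labeled cDNA amplicons are sized and quantified by capillary electrophoresis, with DMSO defining baseline.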
# [3] = ATG_RORE_CIS: Attagene CIS-FACTORIAL HepG2 Assay for human RAR-related Orphan Receptor Element (RORE) (AID 2282959); settings: HepG2 Attagene cis-factorial RORE reporter, mRNA; actives raise or lower the signal
# Method in brief: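 Endogenous factor activity at a cis response element is read as reporter transcript levels in HepG2 cells, 24 h post-dose. Transcripts are quantified by RT-PCR with capillary electrophoresis, and data fitted in both directions against DMSO.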
# [4] = ATG_Sox_CIS: Attagene CIS-FACTORIAL HepG2 Assay for human SRY-box transcription factor (SOX) (AID 2282960); settings: HepG2 Attagene cis-factorial SOX reporter, mRNA; actives raise or lower the signal
# Method in brief: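 Measures mRNA induction of a SOX1-associated reporter in HepG2 after 24 h dosing. Fluorescently labelled RT-PCR fragments are separated by capillary electrophoresis, and gain or loss relative to DMSO control is fitted.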
# [5] = ATG_SREBP_CIS: Attagene CIS-FACTORIAL HepG2 Assay for human Sterol Regulatory Element Binding (SREBP) (AID 2282962); settings: HepG2 Attagene cis-factorial SREBP reporter, mRNA; actives raise or lower the signal
# Method in brief: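 Endogenous factor activity is measured in HepG2 through multiplexed reporter units under cis-element control. Following a 24 h incubation, reporter transcripts are reverse-transcribed, PCR-amplified and sized by capillary electrophoresis; activity is fitted in both directions relative to DMSO.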
# [6] = biological target: Signal transducer and activator of transcription 3 (Homo sapiens) (UniProt P40763); test: ATG_STAT3_CIS: Attagene CIS-FACTORIAL HepG2 Assay for human Signal Transducer and Activator of Transcription 3 (STAT3) (AID 2282963); settings: HepG2, Attagene cis-factorial STAT3 reporter transcription; actives raise or lower the signal
# Chain of Signal transducer and activator of transcription 3 (Homo sapiens) (P40763 whole entry, looked up): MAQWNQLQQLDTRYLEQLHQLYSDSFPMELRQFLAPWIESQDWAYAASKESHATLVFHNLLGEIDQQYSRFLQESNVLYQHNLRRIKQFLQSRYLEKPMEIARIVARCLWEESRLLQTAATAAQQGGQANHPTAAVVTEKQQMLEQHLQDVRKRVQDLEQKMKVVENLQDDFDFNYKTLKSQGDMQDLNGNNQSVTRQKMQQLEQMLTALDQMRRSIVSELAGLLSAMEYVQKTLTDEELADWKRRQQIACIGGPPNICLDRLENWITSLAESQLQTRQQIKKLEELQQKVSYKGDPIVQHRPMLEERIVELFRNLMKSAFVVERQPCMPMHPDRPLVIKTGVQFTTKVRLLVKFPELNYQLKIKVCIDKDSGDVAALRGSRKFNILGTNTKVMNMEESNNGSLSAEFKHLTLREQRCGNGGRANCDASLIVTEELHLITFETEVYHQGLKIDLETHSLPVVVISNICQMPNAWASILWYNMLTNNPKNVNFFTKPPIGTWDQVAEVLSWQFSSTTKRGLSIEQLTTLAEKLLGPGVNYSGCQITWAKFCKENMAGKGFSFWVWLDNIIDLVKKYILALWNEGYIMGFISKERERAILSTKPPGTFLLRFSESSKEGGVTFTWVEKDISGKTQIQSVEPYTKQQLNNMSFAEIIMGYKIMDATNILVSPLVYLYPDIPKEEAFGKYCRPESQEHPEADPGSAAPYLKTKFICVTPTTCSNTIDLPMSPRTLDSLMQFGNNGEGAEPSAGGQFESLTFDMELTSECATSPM
# Method in brief: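 HepG2, MRTU-transfected, 24 h dosing. RNA → RT → PCR → FAM label → HpaI → CE. Bidirectional fit vs DMSO.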
# [7] = ATG_TA_CIS: Attagene CIS-FACTORIAL HepG2 Assay for human TA Basal Promoter (AID 2282964); settings: HepG2 Attagene CIS-factorial TA basal promoter reporter; actives raise or lower the signal
# Method in brief: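 Transient MRTU transfection of HepG2 preceded 24 h compound exposure. Reporter mRNA levels were then read by RT-PCR with capillary electrophoresis, and this background-control endpoint was fitted bidirectionally to DMSO.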
# [8] = ATG_TCF_b_cat_CIS: Attagene CIS-FACTORIAL HepG2 Assay for human T-Cell-Factor with beta-catenin (TCF/b-cat) (AID 2282965); settings: HepG2 TCF/beta-catenin cis-reporter transcription, actives raise or lower the signal
# Method in brief: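 In this cis-format system, transfected HepG2 cells report endogenous transcription factor activity. Readout after 24 h exposure is reporter transcript abundance from RT-PCR and capillary electrophoresis, analysed for gain or loss of signal versus DMSO.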
# [9] = ATG_TAL_CIS: Attagene CIS-FACTORIAL HepG2 Assay for human TAL Basal Promoter (AID 2282966); settings: HepG2 Attagene cis-factorial TAL promoter reporter; actives raise or lower the signal;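 also: background control endpoint measuring basal TAL promoter reporter mRNA not a specific factor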
# Method in brief: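 Human hepatoma HepG2 cells, transfected with promoter-regulated reporter units, were treated 24 h. Reporter transcript levels, measured through RT-PCR and capillary electrophoresis, were fitted for gain or loss relative to DMSO.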
# [10] = biological target: Transcription factor Sp1 (Homo sapiens) (UniProt P08047); test: ATG_Sp1_CIS: Attagene CIS-FACTORIAL HepG2 Assay for human Specificity Protein 1 (Sp1) (AID 2282961); settings: HepG2 Sp1 cis-reporter transcription, actives raise or lower the signal
# Chain of Transcription factor Sp1 (Homo sapiens) (P08047 whole entry, looked up): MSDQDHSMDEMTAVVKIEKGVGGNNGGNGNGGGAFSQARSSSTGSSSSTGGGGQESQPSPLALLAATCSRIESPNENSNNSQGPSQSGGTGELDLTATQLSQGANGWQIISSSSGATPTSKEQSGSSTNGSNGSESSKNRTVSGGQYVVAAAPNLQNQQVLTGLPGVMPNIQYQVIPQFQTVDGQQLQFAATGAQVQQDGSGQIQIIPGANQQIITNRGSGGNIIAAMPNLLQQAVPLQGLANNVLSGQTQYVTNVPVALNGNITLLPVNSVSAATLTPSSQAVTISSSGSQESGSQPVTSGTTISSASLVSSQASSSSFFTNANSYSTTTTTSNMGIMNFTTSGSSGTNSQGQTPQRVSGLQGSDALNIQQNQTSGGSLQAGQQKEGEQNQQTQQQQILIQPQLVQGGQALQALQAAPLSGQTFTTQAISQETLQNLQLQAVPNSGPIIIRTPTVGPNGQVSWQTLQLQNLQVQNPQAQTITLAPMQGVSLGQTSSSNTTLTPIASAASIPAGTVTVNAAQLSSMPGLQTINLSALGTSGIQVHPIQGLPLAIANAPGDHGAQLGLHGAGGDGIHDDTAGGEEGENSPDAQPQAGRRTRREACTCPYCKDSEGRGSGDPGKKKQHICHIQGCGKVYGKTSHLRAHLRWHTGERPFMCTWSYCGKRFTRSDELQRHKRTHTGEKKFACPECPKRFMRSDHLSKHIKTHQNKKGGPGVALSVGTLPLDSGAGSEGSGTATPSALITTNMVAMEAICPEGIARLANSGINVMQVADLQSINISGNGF
# Method in brief: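 Cells: HepG2, transiently transfected with cis-regulated multiplexed reporters. Exposure: 24 h. Detection: reporter transcripts amplified, fluorescently labeled, restriction-digested and sized by capillary electrophoresis. Analysis: bidirectional fit relative to DMSO.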
smiles,measurement,setting,value
CCCCC(CC)CO (stereo unspecified),AC50,[1],27.5 µM (active)
same,outcome,[2],inactive
same,outcome,[3],inactive
same,outcome,[4],inactive
same,outcome,[5],inactive
same,outcome,[6],inactive
same,outcome,[7],inactive
same,outcome,[8],inactive
same,outcome,[9],inactive
CCCCCCC(CCCCCCCCCCC(=O)OCC(COC(C)=O)OC(C)=O)OC(C)=O (stereo unspecified),AC50,[1],50 µM (active)
same,AC50,[2],39.6 µM (active)
same,outcome,[3],inactive
same,outcome,[4],inactive
same,outcome,[10],inactive
same,outcome,[5],inactive
same,outcome,[7],inactive
same,outcome,[9],inactive
CC(C)c1cccc(C(C)C)c1,outcome,[1],inactive
same,outcome,[2],inactive
same,outcome,[3],inactive
same,outcome,[4],inactive
same,outcome,[5],inactive
same,outcome,[7],inactive
same,outcome,[8],inactive
same,outcome,[9],inactive
CS(=O)(=O)c1ccc([C@@H](C[C@H]2CCC(=O)C2)C(=O)Nc2cnccn2)cc1Cl,outcome,[1],inactive
same,outcome,[2],inactive
same,outcome,[3],inactive
same,outcome,[4],inactive
same,outcome,[5],inactive
same,outcome,[7],inactive
same,outcome,[8],inactive
same,outcome,[9],inactive
CCCCC(CC)COP(=O)(OCC(CC)CCCC)OCC(CC)CCCC (stereo unspecified),AC50,[1],0.339 µM (active)
same,outcome,[2],inactive
same,outcome,[3],inactive
same,outcome,[4],inactive
same,outcome,[5],inactive
same,outcome,[6],inactive
same,outcome,[7],inactive
same,outcome,[9],inactive
N[C@@H](Cc1c[nH]c2ccccc12)C(=O)O,outcome,[1],inactive
same,outcome,[2],inactive
same,outcome,[3],inactive
same,outcome,[4],inactive
same,outcome,[10],inactive
same,outcome,[5],inactive
same,outcome,[7],inactive
same,outcome,[9],inactive
C/C=C/c1ccc(OC)cc1,outcome,[1],inactive
same,outcome,[2],inactive
same,outcome,[3],inactive
same,outcome,[4],inactive
same,outcome,[5],inactive
same,outcome,[7],inactive
same,outcome,[8],inactive
same,outcome,[9],inactive
CCC(C)N(C)C(=O)c1cc2ccccc2c(-c2ccccc2Cl)n1 (stereo unspecified),AC50,[1],0.135 µM (active)
same,AC50,[2],106 µM (active)
same,AC50,[3],46.9 µM (active)
same,outcome,[4],inactive
same,outcome,[5],inactive
same,AC50,[7],44.3 µM (active)
same,outcome,[9],inactive
CO[C@@H]1COCC[C@@H]1N[C@@H]1CC[C@@](C(=O)N2CCc3ncc(C(F)(F)F)cc3C2)(C(C)C)C1,outcome,[1],inactive
same,outcome,[2],inactive
same,outcome,[3],inactive
same,outcome,[4],inactive
same,AC50,[5],77.7 µM (active)
same,outcome,[7],inactive
same,outcome,[8],inactive
same,outcome,[9],inactive
CCCCCCCCCCCCCCCCO,outcome,[1],inactive
same,outcome,[2],inactive
same,outcome,[3],inactive
same,outcome,[4],inactive
same,outcome,[5],inactive
same,outcome,[6],inactive
same,outcome,[7],inactive
same,AC50,[8],159 µM (active)
same,outcome,[9],inactive
NC(=Nc1ccccc1)Nc1ccccc1,outcome,[1],inactive
same,outcome,[2],inactive
same,AC50,[3],29.5 µM (active)
same,outcome,[4],inactive
same,outcome,[10],inactive
same,outcome,[5],inactive
same,outcome,[7],inactive
same,AC50,[8],6.54 µM (active)
same,outcome,[9],inactive
CCOCCOCCO,outcome,[1],inactive
same,outcome,[2],inactive
same,outcome,[3],inactive
same,outcome,[4],inactive
same,outcome,[5],inactive
same,outcome,[7],inactive
same,outcome,[8],inactive
same,outcome,[9],inactive
O=NO,outcome,[1],inactive
same,outcome,[2],inactive
same,outcome,[3],inactive
same,outcome,[4],inactive
same,outcome,[10],inactive
same,outcome,[5],inactive
same,outcome,[7],inactive
same,outcome,[9],inactive
CCCC(=O)O,outcome,[1],inactive
same,outcome,[2],inactive
same,outcome,[3],inactive
same,outcome,[4],inactive
same,outcome,[5],inactive
same,outcome,[6],inactive
same,outcome,[7],inactive
same,outcome,[8],inactive
same,outcome,[9],inactive
O=C(Oc1ccccc1)c1cccc(C(=O)Oc2ccccc2)c1,outcome,[1],inactive
same,AC50,[2],104 µM (active)
same,outcome,[3],inactive
same,outcome,[4],inactive
same,outcome,[5],inactive
same,outcome,[6],inactive
same,outcome,[7],inactive
same,outcome,[9],inactive
Cn1cnc2c1c(=O)[nH]c(=O)n2C,outcome,[1],inactive
same,outcome,[2],inactive
same,outcome,[3],inactive
same,outcome,[4],inactive
same,outcome,[5],inactive
same,outcome,[7],inactive
same,outcome,[8],inactive
same,outcome,[9],inactive
S=c1[nH]c2ccccc2s1,AC50,[1],61.2 µM (active)
same,AC50,[2],28.5 µM (active)
same,outcome,[3],inactive
same,outcome,[4],inactive
same,AC50,[5],59 µM (active)
same,AC50,[6],63.2 µM (active)
same,outcome,[7],inactive
same,outcome,[8],inactive
same,outcome,[9],inactive
Cc1cn([C@H]2C=C[C@@H](CO)O2)c(=O)[nH]c1=O,outcome,[1],inactive
same,outcome,[2],inactive
same,outcome,[3],inactive
same,outcome,[4],inactive
same,outcome,[5],inactive
same,outcome,[6],inactive
same,outcome,[7],inactive
same,outcome,[9],inactive
CC(C)(C)c1ccccc1,outcome,[1],inactive
same,outcome,[3],inactive
same,outcome,[4],inactive
same,outcome,[5],inactive
same,outcome,[6],inactive
same,outcome,[7],inactive
same,outcome,[8],inactive
same,outcome,[9],inactive
COc1ccc(OC(F)(F)F)cc1CN[C@H]1CCCN[C@H]1c1ccccc1,AC50,[1],1.85 µM (active)
same,outcome,[3],inactive
same,outcome,[4],inactive
same,AC50,[5],19.4 µM (active)
same,outcome,[7],inactive
same,outcome,[9],inactive
c1ccc2occc2c1,outcome,[1],inactive
same,outcome,[3],inactive
same,outcome,[4],inactive
same,outcome,[10],inactive
same,outcome,[5],inactive
same,outcome,[6],inactive
same,outcome,[7],inactive
same,outcome,[9],inactive
CCCCCCCCCCCCCCOS(=O)(=O)O,outcome,[1],inactive
same,outcome,[2],inactive
same,outcome,[4],inactive
same,outcome,[5],inactive
same,outcome,[7],inactive
same,outcome,[8],inactive
same,outcome,[9],inactive
COC(=O)CCCC(=O)OC,outcome,[1],inactive
same,outcome,[3],inactive
same,outcome,[4],inactive
same,outcome,[10],inactive
same,outcome,[5],inactive
same,outcome,[6],inactive
same,outcome,[7],inactive
same,outcome,[8],inactive
same,outcome,[9],inactive
